Results on 7 sequences are retold here after the supplement of paper PMC6555819.

What all share (assay): PBM binding z-score (relative to random genomic background probes); higher = stronger binding; sequences stand for … in GC…GCGATTGACAGCGTAGAATGAAGG
Assay [1] deals with FXR:RXRa (NR concentration 270 nM, RXRa partner concentration 90 nM). The method, boiled down:
(§1)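 Binding buffer was PBS pH 7.4 with 2% milk, 0.02% Triton X-100, 1 mM DTT, 0.2 mg/mL BSA and 0.4 mg/ml salmon testes DNA. In it, ligand-free nuclear receptor dimers were incubated 1 h on custom Agilent 4×180K protein-binding microarrays carrying double-stranded probes. Antibodies against each partner (one per run) detected binding, and z-scores were calculated against random background probes after regression normalization of scanned fluorescence.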

Assay [2] deals with LXRa:RXRa (NR concentration 270 nM, RXRa partner concentration 90 nM). The method, boiled down:
as §1

The subject of assay [3] is LXRa homodimer (NR concentration 270 nM). In short, it runs like this: as §1
Assay [4] has as its system LXRb:RXRa (NR concentration 270 nM, RXRa partner concentration 90 nM). In short, it runs like this: as §1
Assay [5] has as its system LXRb homodimer (NR concentration 270 nM). In short, it runs like this: as §1
Assay [6] concerns PPARa:RXRa (NR concentration 270 nM, RXRa partner concentration 90 nM). The method, boiled down:
as §1

Assay [7] deals with PPARg:RXRa (NR concentration 180 nM, RXRa partner concentration 90 nM). In short, it runs like this:
as §1

The test system of assay [8] is PPARg:RXRa 270nM:90nM, anti-RXR (NR concentration 270 nM, RXRa partner concentration 90 nM). In short, it runs like this: as §1
Assay [9] relates to PPARg:RXRa 30nM:10nM, anti-RXR (NR concentration 30 nM, RXRa partner concentration 10 nM). In short, it runs like this: as §1
In assay [10] the test system is PPARg:RXRa 90nM:30nM, anti-RXR (NR concentration 90 nM, RXRa partner concentration 30 nM). The method, boiled down: as §1
The subject of assay [11] is PPARg:RXRa DBDmut IVT, anti-RXR (DBD mutation: RXRa K156A/R161A, NR concentration 270 nM, RXRa partner concentration 90 nM). The method, boiled down:
as §1

The test system of assay [12] is PPARg:RXRa IVT, anti-PPARg (NR concentration 270 nM, RXRa partner concentration 90 nM). The method, boiled down: as §1
For assay [13], the system named is PPARg DBDmut:RXRa IVT, anti-PPARg (DBD mutation: PPARg1 K132A/R137A, NR concentration 270 nM, RXRa partner concentration 90 nM). The method, boiled down: as §1
The test system of assay [14] is PPARg DBDmut IVT, anti-PPARg (DBD mutation: PPARg1 K132A/R137A, NR concentration 270 nM). In short, it runs like this: as §1
For assay [15], the system named is PPARg homodimer (NR concentration 180 nM). In short, it runs like this: as §1
The test system of assay [16] is PXR:RXRa (NR concentration 270 nM, RXRa partner concentration 90 nM). In short, it runs like this: as §1
Assay [17] deals with PXR homodimer (NR concentration 270 nM). The method, boiled down:
as §1

The test system of assay [18] is RARa:RXR (NR concentration 270 nM, RXRa partner concentration 90 nM). In short, it runs like this:
as §1

Assay [19] concerns RARa homodimer (NR concentration 270 nM). In short, it runs like this:
as §1

In assay [20] the test system is RARb:RXRa (NR concentration 270 nM, RXRa partner concentration 90 nM). In short, it runs like this:
as §1

As for TCTAGTTGGTCTCGGAGGTCACACACGACGGGTA, the PBM binding z-score in assay [1] was found to be 2.68; in [2], 3; in [3] it was 2.28; in [4], 3.18; in assay [5], 0.844; in assay [6] it was 3.52. Further, the PBM binding z-score stood at 1.68 in [7]; 3.05 in [8]; 3.33 in assay [9]; 3.13 in assay [10]; 1.7 in assay [11]; 2.32 in [12]. For the same sequence, the PBM binding z-score in assay [13] was 1.38; in assay [14], 1.29; in assay [15], 2.19; in assay [16], 4.11; in [17], 0.901; in [18], 4.22. Besides, the PBM binding z-score in assay [19] came out at 0.998; in assay [20], 3.35.

With ACTAGCACGCCAAGGGTCACTCAAGATTAGTCCG, the PBM binding z-score was 2.79 in [1]; 3.15 in assay [2]; 0.382 in assay [3]; 3.1 in [4]; -0.324 in [5]; 3.64 in [6]. Further, the PBM binding z-score amounted to 2.48 in assay [7]; 3.7 in [8]; 1.47 in [9]; 3.3 in assay [10]; 0.189 in assay [11]; 1.26 in assay [12]. The PBM binding z-score was -0.247 in [13]; -0.0799 in assay [14]; 2.55 in [15]; 3.56 in [16]; 0.0958 in [17]; 4.5 in assay [18]. Also, the PBM binding z-score in [19] stood at 1.53; in assay [20], 3.58.

Turning to ACTTACGGGTCAACGCGGTTATAGCACGCGTATA, the PBM binding z-score in [1] came out at 6.63; in assay [2] it was 4.76; in assay [3], 0.698; in assay [4], 4.08; in [5] it was 0.727; in [6] it was 5.52. For the same sequence, the PBM binding z-score in assay [7] was 4.9; in [8], 5.47; in assay [9] it was 1.84; in assay [10], 4.14; in assay [11], 3.64; in [12] it was 4.12. Further, the PBM binding z-score in [13] was 1.26; in assay [14], 1.32; in [15], 1.91; in assay [16] it was 3.92; in assay [17], 0.241; in [18], 4.45. The PBM binding z-score in assay [19] was determined as 0.802; in [20], 4.04.

For CCTTACGGGTGACGAGGTTATAGCACGACGAGCG, the PBM binding z-score in assay [1] was 0.791; in assay [2], 0.766; in [3], -0.00764; in assay [4], 0.572; in [5], -0.569; in assay [6], 2.24. Besides, the PBM binding z-score in [7] is 1.89; in assay [8] it was 1.82; in [9], -0.0114; in assay [10], 1.22; in [11], 1.91; in assay [12], 2.65. Moreover, the PBM binding z-score in assay [13] is 0.21; in assay [14], -0.275; in assay [15] it was 1.21; in assay [16], 0.931; in assay [17] it was -0.0569; in assay [18] it was 1.52. The PBM binding z-score in [19] was 0.128; in assay [20] it was 1.1.

Regarding ACTAGCAGGCCACGTTTGGGTCACTCAAACAAAG, the PBM binding z-score in [1] was 0.331; in [2] it was 0.116; in assay [3] it was -0.479; in assay [4] it was 0.601; in [5] it was -0.41; in assay [6], 1.42. Also, the PBM binding z-score in [7] was 0.444; in assay [8], 0.355; in assay [9], -0.448; in assay [10] it was -0.155; in [11], 1.75; in assay [12], 1.88. Besides, the PBM binding z-score is -0.646 in assay [13]; -0.408 in assay [14]; 0.639 in assay [15]; 0.56 in assay [16]; -0.664 in [17]; 1.3 in assay [18]. The PBM binding z-score in assay [19] was -0.197; in assay [20] it was 1.58.

As to GCTTGTAGATCAAGGTCAAGAAAGACTAAGCTAA, the PBM binding z-score in assay [1] was determined as 3.17; in [2], 3.25; in assay [3], 0.618; in assay [4], 3.02; in assay [5] it was 0.0549; in assay [6], 3.91. Besides, the PBM binding z-score came out at 1.86 in assay [7]; 3.04 in assay [8]; 0.697 in assay [9]; 2.12 in [10]; 2.14 in assay [11]; 2.87 in assay [12]. The PBM binding z-score in assay [13] is 0.431; in assay [14], -0.296; in assay [15], 1.34; in assay [16], 2.63; in assay [17], 0.449; in assay [18], 3.08. For the same sequence, the PBM binding z-score in [19] worked out at 0.173; in [20] it was 3.5.

In the case of ACTAGTTGGTTAGCTGAGGTCACACACAATTCGG, the PBM binding z-score in assay [1] is 2.92; in assay [2], 3.56; in [3], 3.63; in assay [4], 3.49; in [5], 0.944; in assay [6], 3.95. Further, the PBM binding z-score in [7] came to 1.63; in [8] it was 2.35; in assay [9] it was 0.884; in [10], 1.41; in assay [11] it was 0.671; in [12], 2.34. Besides, the PBM binding z-score in [13] turned out to be 0.586; in [14] it was 0.524; in [15], 3.15; in assay [16], 5.03; in assay [17] it was 2.31; in assay [18], 4.59. Further, the PBM binding z-score in [19] was found to be 1.66; in [20], 3.06.
